From PubChem BioAssay (NCATS)
Inconclusive results are not listed. The source made the active and inactive calls. Calls come from the whole dose curve; as a rule, active = well fitted curve in the direction sought with a large enough effect; inconclusive = small, poorly fitted or top-dose-only effect, or another doubt; inactive = no such curve, though single readings can be large; an effect the other way counts as inactive or inconclusive.

Assays:
[1] = system: HEK293T; assay: qHTS assay to identify novel small-molecules to repurpose for Merkel cell carcinoma treatment (AID 1296009); conditions: MCC and control cell lines, CellTiter-Glo viability, 72 h; at 44.8 µM (top of the series) unless noted; note: nearly all actives have a fitted effect of over 60% in size
Outline: (§1)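 qHTS format: cells treated with library compounds in DMSO across 8 (NPC) or 11 (MIPE) concentrations. Readout after 72 hr at 37 degree celsius was CellTiter-Glo luminescence.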

[2] = system: MCC-13; assay: as above; conditions: MCC and control cell lines, CellTiter-Glo viability, 72 h; series mostly up to 46 µM
Outline: as §1

[3] = system: MCC-26; assay: as above; conditions: MCC and control cell lines, CellTiter-Glo viability, 72 h; series mostly up to 46 µM
Outline: as §1

[4] = system: MKL-1; assay: as above; conditions: MCC and control cell lines, CellTiter-Glo viability, 72 h; series mostly up to 46 µM
Outline: as §1

[5] = system: MKL-2; assay: as above; conditions: MCC and control cell lines, CellTiter-Glo viability, 72 h; series mostly up to 46 µM
Outline: as §1

[6] = system: UISO; assay: as above; conditions: MCC and control cell lines, CellTiter-Glo viability, 72 h; series mostly up to 46 µM
Outline: as §1

[7] = system: WaGa; assay: as above; conditions: MCC and control cell lines, CellTiter-Glo viability, 72 h; series mostly up to 46 µM
Outline: as §1

[8] = system: C33A; assay: Primary qHTS to identify gynecologic anti-cancer compounds using libraries of approved drugs and bioactive compounds (AID 1345084); conditions: Gynecologic cancer cell panel viability, ATPlite luminescence, 48 h; series mostly up to 57.5 µM; note: nearly all actives have a fitted effect of over 55% in size
Outline: (§2)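 Luminescence from the ATPlite ATP-monitoring reagent indicates viable cell number; lower signal means cytotoxicity. Cells received compound 16 h after seeding and were exposed for 48 h across five concentrations.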

[9] = system: CASKI; assay: as above; conditions: Gynecologic cancer cell panel viability, ATPlite luminescence, 48 h; series mostly up to 57.5 µM
Outline: as §2

[10] = system: Es-2; assay: as above; conditions: Gynecologic cancer cell panel viability, ATPlite luminescence, 48 h; series mostly up to 57.5 µM
Outline: as §2

[11] = system: HeLa; assay: as above; conditions: Gynecologic cancer cell panel viability, ATPlite luminescence, 48 h; series mostly up to 57.5 µM
Outline: as §2

[12] = system: Hek293T; assay: as above; conditions: Gynecologic cancer cell panel viability, ATPlite luminescence, 48 h, control line for the selectivity index; series mostly up to 57.5 µM
Outline: as §2

[13] = system: JEG-3; assay: as above; conditions: Gynecologic cancer cell panel viability, ATPlite luminescence, 48 h; series mostly up to 57.5 µM
Outline: as §2

[14] = system: OV90; assay: as above; conditions: Gynecologic cancer cell panel viability, ATPlite luminescence, 48 h; series mostly up to 57.5 µM
Outline: as §2

[15] = system: PA-1; assay: as above; conditions: Gynecologic cancer cell panel viability, ATPlite luminescence, 48 h; series mostly up to 57.5 µM
Outline: as §2

[16] = system: SKOV3; assay: as above; conditions: Gynecologic cancer cell panel viability, ATPlite luminescence, 48 h; series mostly up to 57.5 µM
Outline: as §2

[17] = system: Tov-21-G; assay: as above; conditions: Gynecologic cancer cell panel viability, ATPlite luminescence, 48 h; series mostly up to 57.5 µM
Outline: as §2

[18] = system: Tov112D; assay: as above; conditions: Gynecologic cancer cell panel viability, ATPlite luminescence, 48 h; series mostly up to 57.5 µM
Outline: as §2

[19] = system: CAOV3; assay: as above; conditions: Gynecologic cancer cell panel viability, ATPlite luminescence, 48 h; series mostly up to 57.5 µM
Outline: as §2

Measured: Potency

CCC(C)(CN(C)C)OC(=O)c1ccccc1 (stereo unspecified)
not listed: [19]
inactive: all other assays above

Cc1ccsc1C(=CCCN1CCC[C@@H](C(=O)O)C1)c1sccc1C
not listed: [19]
inactive: all other assays above

CC(=O)Nc1ccc(OCCOCCOc2ccc(NC(C)=O)cc2)cc1
not listed: [16]
inactive: all other assays above

O=C(O)Cc1cn(-c2ccccc2)nc1-c1ccc(Cl)cc1
inactive: all assays above

COc1ccc2cc(CCC(C)=O)ccc2c1
not listed: [12] | [13] | [14] | [16]
inactive: all other assays above

COc1cc(O)cc(O)c1
inactive: all assays above

OC[C@@H](O)[C@@H](O)[C@H](O)[C@H](O)CO
not listed: [12]
inactive: all other assays above

CCCCCCCCCCCCCCCCN
not listed: [12] | [19]
inactive: all other assays above

COc1ccc(NS(=O)(=O)c2ccc(N)cc2)nn1
not listed: [14]
inactive: all other assays above

Nc1ccc(S(=O)(=O)c2ccc(N)cc2)cc1
not listed: [15] | [16]
inactive: all other assays above

CC(C)=CCC/C(C)=C/CO
inactive: all assays above

CC1(C)S[C@@H]2[C@H](NC(=O)C(C(=O)O)c3ccccc3)C(=O)N2[C@H]1C(=O)O (stereo partly specified)
not listed: [19]
inactive: all other assays above

CC(C)=CCC[C@@](C)(O)[C@H]1CC=C(C)CC1
not listed: [11]
inactive: all other assays above

OCCN1C[C@H](O)[C@@H](O)[C@H](O)[C@H]1CO
inactive: all assays above

C[C@@H](N)C(=O)O
inactive: all assays above

Nc1ncnc2c1ncn2[C@@H]1O[C@H](COP(=O)(O)O)[C@@H](O)[C@H]1O
not listed: [16]
inactive: all other assays above

O=C(O)c1ccccc1C(=O)Nc1ccc(S(=O)(=O)Nc2nccs2)cc1
not listed: [19]
inactive: all other assays above

COC(=O)N/N=C/c1c[n+]([O-])c2ccccc2[n+]1[O-]
inactive: all assays above

COC(=O)c1ccccc1C(=O)c1ccc(OCCN2CCCCC2)cc1
not listed: [13] | [14] | [16]
inactive: all other assays above

Cc1cc(O)cc(C)c1Cl
not listed: [14]
inactive: all other assays above

CCOC(=O)[C@H](CCc1ccccc1)N[C@@H](C)C(=O)N1Cc2cc(OC)c(OC)cc2C[C@H]1C(=O)O
inactive: all assays above

C[N+](C)(C)CC[N+]1(C)Cc2c(Cl)c(Cl)c(Cl)c(Cl)c2C1
not listed: [19]
inactive: all other assays above

CNCc1ccccc1
not listed: [13] | [14]
inactive: all other assays above

CCCCCOC(=O)Nc1nc(=O)n([C@@H]2O[C@H](C)[C@@H](O)[C@H]2O)cc1F
not listed: [16]
inactive: all other assays above

CC(CSC(=O)c1ccccc1)C(=O)N1C[C@@H](Sc2ccccc2)C[C@H]1C(=O)O (stereo partly specified)
inactive: [1] inactive [at 17.4 µM] | [2] | [3] | [4] | [5] | [6] | [7] | [8] | [9] | [10] | [11] | [12] | [13] | [15] | [17] | [18]

CC(C)NC[C@@H](O)COc1ccc(CC(N)=O)cc1
not listed: [16]
inactive: all other assays above

CCCCCCCCCCC(CO)CCCCCCCC (stereo unspecified)
inactive: all assays above

CCCOC(=O)c1ccc(N)cc1
not listed: [9]
inactive: all other assays above

CC(C)C[C@@H](N)C(=O)O
inactive: [1] inactive [at 17.4 µM] | [2] | [3] | [4] | [5] | [6] | [7] | [8] | [19] | [9] | [10] | [11] | [12] | [13] | [14] | [15] | [16] | [17] | [18]
